Reference: paper PMC5540273 (PLoS ONE, 2017)

Legend:
Details in all cases: concentration: 1 μM,replicates: in singlicate; n = 1
[1] = test system: CDC2L2
[2] = test system: T1, CDC2L5
T1 construct: gene CDK13

[3] = test system: T2, CDK11
T2 construct: gene CDK19

[4] = test system: CDK2
[5] = test system: CDK3
[6] = test system: CDK4-cyclinD1
[7] = test system: CDK4-cyclinD3
[8] = test system: CDK4
[9] = test system: CDK5
[10] = test system: CDK7
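Further: KINOMEscan kinase panel screen.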

SMILES | %Inh [1] [%] | %Inh [2] [%] | %Inh [3] [%] | %Inh [4] [%] | %Inh [5] [%] | %Inh [6] [%] | %Inh [7] [%] | %Inh [8] [%] | %Inh [9] [%] | %Inh [10] [%]
C=CC(=O)Nc1cc2c(Nc3ccc(F)c(Cl)c3)ncnc2cc1OCCCN1CCOCC1 [GW781483] | 0 | 19 | 15 | 0 | 0 | 27 | 11 | 23 | 0 | 17
CC(C)N1C(=O)Cc2cc(Nc3ncc(C(F)(F)F)c(NCc4cccc(S(C)(=O)=O)c4)n3)ccc21 | 3 | 7 | 0 | 0 | 5 | 26 | 0 | 35 | 9 | 52
Nc1nc(Nc2ccccc2)cc(-c2ccc3c(N)n[nH]c3c2)n1 [GSK2225749] | 0 | 0 | 0 | 0 | 8 | 0 | 0 | 0 | 0 | 7
Cc1ccc(-n2nc(C(C)(C)C)cc2NC(=O)Nc2ccc(OCCN3CCOCC3)c3ccccc23)cc1 [GW839464] | 13 | 0 | 100 | 0 | 11 | 5 | 0 | 0 | 5 | 0
COc1ccc(C[C@@H](CN)NC(=O)c2cc(Br)c(-c3ccnc4[nH]ccc34)s2)cc1.Cl.Cl [GSK1389063] | 0 | 0 | 39 | 6 | 5 | 0 | 28 | 0 | 0 | 72
CCN(CC)CCCCNc1ncc2cc(-c3c(Cl)cccc3Cl)c(NC(=O)NC(C)(C)C)nc2n1 | 0 | 9 | 14 | 8 | 10 | 0 | 0 | 9 | 14 | 34
CCN(CC)CCOc1ccc(Nc2ncc3cc(-c4c(Cl)cccc4Cl)c(=O)n(C)c3n2)cc1 [SB-601273] | 43 | 41 | 90.1 | 7 | 9 | 80 | 48 | 89 | 0 | 34
CNC(=O)c1ccccc1Sc1ccc2c(/C=C/c3ccccn3)n[nH]c2c1 | 0 | 0 | 0 | 1 | 63 | 0 | 0 | 0 | 3 | 25
NC(=O)c1cc(-c2ccccc2)cc2c(C3CCNCC3)c[nH]c12 [GSK301362] | 17 | 0 | 6 | 0 | 16 | 0 | 3 | 13 | 0 | 0
C[C@H]1Oc2cc(cnc2N)-c2c(nn(C)c2C#N)CN(C)C(=O)c2ccc(F)cc21 | 18 | 0 | 12 | 21 | 6 | 0 | 0 | 0 | 11 | 0
CN(C)CC(O)COc1ccc(Nc2nccc(-c3cnn4nc(N5CCOCC5)ccc34)n2)cc1 (stereo not shown) [GW767488] | 41 | 50 | 27 |  | 9 | 99.4 | 98.3 | 100 | 6 | 99.7
Cc1ccc2c(-c3ccncc3)c(-c3ccc(F)cc3)nn2c1.Cl [GW461484] | 10 | 0 | 0 | 0 | 0 | 0 | 0 | 28 | 0 | 45
Cc1occc1-c1nc(N)c(OC[C@@H](N)Cc2c[nH]c3ccccc23)cc1-c1cc2c(C)n[nH]c2cn1 [GSK1660450] | 0 | 0 | 0 | 0 | 12 | 0 | 0 | 0 | 0 | 75
CC(C)Nc1cc(-c2ccc3c(N)n[nH]c3c2)nc(N)n1 [GSK2221681] | 0 | 0 | 0 | 21 | 0 | 0 | 0 | 0 | 0 | 0
O=C(NCCCN1CCOC1=O)c1cnc(NCc2cc(Cl)ccc2Cl)nc1NC1CCCC1 | 0 | 0 | 29 | 0 | 14 | 4 | 0 | 12 | 10 | 14
Cl.Cl.NC[C@H](CC1CCCCC1)NC(=O)c1cc(Br)c(-c2ccnc3[nH]ccc23)s1 [GSK1581427] | 0 | 0 | 12 | 0 | 0 | 0 | 6 | 0 | 0 | 45
Cl.Cl.Nc1nc(-c2ccc3c(N)n[nH]c3c2)cc(N2CCCC(NC(=O)c3ccccc3)C2)n1 (stereo not shown) [GSK2286775] | 31 | 0 | 11 | 0 | 16 | 0 | 19 | 0 | 0 | 0
O=C(NCCNc1ccnc(NCc2ccc(F)cc2)n1)c1cc2ccccc2s1 [GSK1379944] | 0 | 0 | 0 | 68 | 83 | 84 | 11 | 1 | 0 | 0
C[C@@H]1CCN(C(=O)CC#N)C[C@@H]1N(C)c1ncnc2[nH]ccc12 | 0 | 0 | 18 | 0 | 14 | 0 | 6 | 0 | 0 | 2
Cl.Cl.NC[C@H](Cc1ccc(C(F)(F)F)cc1)NC(=O)c1cc(Br)c(-c2ccnc3[nH]ccc23)s1 [GSK1487252] | 0 | 0 | 14 | 3 | 0 | 14 | 2 | 0 | 0 | 0
Cc1cc(C(=O)Nc2ccc(Oc3ccc4nc(NC(=O)C5CC5)cn4n3)cc2)nn1-c1ccccc1 | 6 | 0 | 3 | 0 | 39 | 13 | 0 | 4 | 0 | 0
Cc1cc2cn[nH]c2cc1-c1cccc2c(N)c(C(N)=O)nnc12 | 32 | 0 | 1 | 24 | 43 | 8 | 35 | 18 | 88 | 0
CN(C)CCOc1ccc(-c2cc(-c3c[nH]nc3-c3ccccn3)ccn2)cc1 [GW835314] | 9 | 0 | 13 | 1 | 16 | 0 | 17 | 45 | 0 | 16
CCn1c(-c2nonc2N)nc2c(C#CC(C)(C)O)nc(OCCN)cc21.Cl.Cl [GSK902056] | 3 | 0 | 1 | 0 | 22 | 0 | 0 | 0 | 0 | 0
Cl.Oc1cc(-c2nc(-c3ccccc3)[nH]c2-c2ccncc2)ccc1Cl [SB-386023] | 0 | 1 | 5 | 4 | 0 | 2 | 0 | 47 | 32 | 11
C[C@@H](Oc1cc(-c2cnn(C3CCNCC3)c2)cnc1N)c1c(Cl)ccc(F)c1Cl | 55 | 0 | 29 | 11 | 12 | 12 | 0 | 0 | 12 | 
Cc1n[nH]c2ccc(-c3cc(OC[C@@H](N)Cc4ccccc4)cnc3-c3ccoc3)cc12.O=C(O)C(F)(F)F.O=C(O)C(F)(F)F [GSK507358] | 0 | 0 | 6 | 0 | 0 | 0 | 0 | 10 | 0 | 0
